Many of the other results were omitted from the sample, so hits are more common in it than they were.
FXIa inh: human FXIa protease inhibitors, primary screen, biochemical, single compound per well. purified human FXIa, fluorogenic AMC substrate cleavage. inhibition, % at 10 µM. 33,000 compounds, 0.3% hits;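 active means inhibition above 40% in the primary screen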;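 further: 0% = enzyme without compound and 100% = blank wells lacking enzyme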
FXIIa single: human FXIIa protease inhibitors, primary screen, biochemical, single well; purified human FXIIa, AMC substrate fluorescence, 2 h; inhibition, % at 10 µM; 33,000 compounds, 0.2% hits; AID 701, 2007; in the data active means inhibition above about 30%;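 further: 0% = enzyme with vehicle only and 100% = no enzyme blank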
Starred values were filed as active, the others as inactive.

SMILES	FXIa inh	FXIIa single
CCn1cc([N+](=O)[O-])c(C(=O)N2N=C3/C(=C/c4cccs4)CCCC3C2c2cccs2)n1 (stereo unspecified)	1.9	-18.2
O=C(CCCCCN1C(=O)CCC1=O)Nc1ccc(Cl)c(C(F)(F)F)c1	-16.9	3.8
CCOC(CNC(=O)c1cccn2c(=O)c3cc(Cl)ccc3nc12)OCC	-10.8	-0.7
Cc1cc(=O)[nH]c(-n2[nH]c(C)cc2=O)n1	47.9*	2.8
Fc1ccc(Nc2nc(Oc3ccccc3F)nc(N3CCCC3)n2)cc1	-2.9	4.0
O=C(c1cccs1)N1CCN(S(=O)(=O)Cc2ccccc2)CC1	-1.0	7.8
COc1cccc(C(=O)N(Cc2ccccc2)Cc2cc3cc4c(cc3[nH]c2=O)OCCO4)c1	47.3*	4.5
CC(C)CCCC(C)NS(=O)(=O)Cc1ccccc1 (stereo unspecified)	-2.4	-0.9
COc1ccc2c(=O)cc(-c3ccccc3)n(C)c2c1	104.7*	-12.8
O=C(c1ccc2c(c1)OCO2)N1CCN(c2ccc(F)cc2)CC1	3.8	33.2*
O=C(Nc1ccccc1)c1sc2cc(C(F)(F)F)cnc2c1-c1cccs1	-1.2	9.3
CCOC(=O)c1sc(NC(=O)CSc2nc(-c3ccco3)cc(C(F)(F)F)n2)c(C(=O)OC(C)C)c1C	3.7	7.4
O=C(Oc1cccc2cccnc12)c1ccco1	-4.9	9.8
Cc1cccc(OCc2nc(C)cc(=O)[nH]2)c1	-1.6	3.0
CC(=O)Oc1cc2oc(=O)cc(C)c2cc1OC(C)=O	-0.2	-1.4
CC1CCCCC1NC(=O)CN1C(=O)CSc2cc(S(=O)(=O)N3CCCCCC3)ccc21 (stereo unspecified)	-0.6	-3.2
CN(C)CCNCc1ccc(OC2CCCC2)cc1	0.2	5.2

Bioassay records as filed in PubChem BioAssay.
